IDE inh: inhibitors of human insulin-degrading enzyme in cells; AID 434962; 320,000 compounds, 0.41% hits; P14735; HEK cells, FAbetaB cleavage, fluorescence polarization; inhibition, % at 5.59 µM;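 active = percent inhibition above the average of all tested compounds plus 3 SD, set per screening campaign, cut at about 16% in these data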;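 note: IDE supplied by intact live HEK cells; FP after avidin binding of uncleaved biotin substrate so inhibition keeps polarization high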
IDE act: boosts human insulin-degrading enzyme activity in HEK cells | P14735 | FAbeta-B cleavage, fluorescence polarization; 0% vehicle, 100% cell-free pure enzyme wells | activation, % at 5.96 µM | 340,000 compounds, 0.073% hits | AID 493087;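 active = activation above the mean of all tested compounds plus 3 SD, set per screening campaign, cut at about 17% in these data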
PP5 inh: inhibitors of human protein phosphatase 5 (PP5) | 320,000 compounds, 0.18% hits | inhibition, % at 6.7 µM | P53041 | purified PP5c, OMFP substrate fluorescence;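 active = inhibition above the campaign's mean inhibition across all tested compounds plus 3 SD, cut at about 9.5% in these data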
Target sequence (P53041 whole entry, looked up): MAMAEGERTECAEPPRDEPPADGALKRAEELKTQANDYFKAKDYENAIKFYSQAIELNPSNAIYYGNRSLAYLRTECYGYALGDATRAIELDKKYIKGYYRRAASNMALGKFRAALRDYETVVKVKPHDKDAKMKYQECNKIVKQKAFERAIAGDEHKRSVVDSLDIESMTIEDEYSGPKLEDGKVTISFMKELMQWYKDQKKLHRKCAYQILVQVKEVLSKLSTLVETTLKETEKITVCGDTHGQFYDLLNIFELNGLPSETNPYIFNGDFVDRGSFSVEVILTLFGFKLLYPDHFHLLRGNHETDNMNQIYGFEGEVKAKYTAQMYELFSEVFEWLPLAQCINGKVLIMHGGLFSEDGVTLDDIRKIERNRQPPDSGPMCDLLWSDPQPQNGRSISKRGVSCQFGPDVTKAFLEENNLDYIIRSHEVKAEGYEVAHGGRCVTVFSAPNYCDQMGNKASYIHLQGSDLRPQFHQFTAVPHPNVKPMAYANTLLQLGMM
SKKanGAS inh: blocks kanamycin growth of S. pyogenes SKKanGAS strain | BacTiter-Glo, 6 h | inhibition, % at 7.5 µM | 300,000 compounds, 1.3% hits | AID 1662;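 active = mean replicate score, as percent of positive control median, at least 50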;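 note: strain carries kanamycin resistance gene driven by streptokinase promoter and grows in 40 µg/ml kanamycin; loss of luminescence reflects streptokinase promoter inhibition or plain growth inhibition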
PP1 counter: counter-screen for PP5 inhibitors: inhibitors of human PP1-alpha; inhibition, % at 6.7 µM; purified PP1alpha, OMFP fluorescence; P62136; AID 2235; 320,000 compounds, 0.9% hits;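 active = inhibition above the mean inhibition of all tested compounds plus 3 SD, computed separately for each screening campaign, cut at about 15% in these data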
Exocytosis inh: lytic granule exocytosis inhibition; TALL-104 LAMP-1 surface exposure, flow cytometry; cells stimulated with thapsigargin and PMA; inhibition, % at 10 µM; 360,000 compounds, 0.66% hits; AID 651702;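 active = inhibition above about 55%, limit read from the data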
Granule exo CP1: blocks lytic granule exocytosis; inhibition, % at 10 µM; TALL-104 cells, LAMP-1 externalization, flow cytometry; stimulated with PMA plus thapsigargin; shares compounds with Exocytosis inh; AID 651954; 1,500 compounds, 11% hits; in the data active = inhibition above about 60%
Hits are given with their value; n = inactive; x = no result shown. Hits are enriched below; roughly 2.8% of the tested compounds scored in any of these assays.

SMILES	IDE inh	IDE act	PP5 inh	SKKanGAS inh	PP1 counter	Exocytosis inh	Granule exo CP1
COc1ccc2nc3ccccc3nc2c1N	n	n	n	n	n	82	n
COc1ccc(N(CC(=O)NCCSCc2ccc(Cl)cc2)S(C)(=O)=O)cc1Cl	n	n	n	n	n	66.8	n
CC1(C)NC(=O)N(CC(=O)N2CCN(c3cccc(Cl)c3)CC2)C1=O	n	n	n	x	n	n	x
Cc1ccc(-n2cc(CN3CCC(O)(c4ccccn4)CC3)c(-c3ccc(F)cc3)n2)cc1	n	n	n	n	n	n	x
C[C@H](CO)N1C[C@H](C)[C@@H](CN(C)C(=O)NC2CCCCC2)Oc2ccc(NS(C)(=O)=O)cc2C1=O	n	n	x	x	x	73.4	n
Cc1ccc(-n2nc3c(N4CCC(C(=O)NCc5cccc(F)c5)CC4)nnc(C)c3c2C)cc1	n	n	n	n	n	59	n
COCCNc1nc(NCc2cccc(OC)c2)c2sc(-c3ccccc3)cc2n1	x	x	x	x	x	76.0	99.5
COc1ccc(-c2cn(CCO)c(-c3ccncc3)n2)cc1	n	n	n	x	n	n	x
Cc1nn(C)cc1NC(=O)c1cc2nc(-c3ccco3)cc(C(F)(F)F)n2n1	n	n	n	n	n	n	x
COc1ccc(Cl)cc1C(=O)Nc1ccc(NC(C)=O)cc1	n	n	n	n	n	n	x
O=C1C(=O)N(Cc2cccs2)c2ccccc21	n	n	n	n	n	62.2	n
CNS(=O)(=O)c1cc(NC(=O)c2cnc(SC)n2-c2ccccc2)ccc1C	n	n	n	n	n	n	x
Cc1ccc(NC(=O)CC2SC3=NCCCN3C2=O)c(C)c1 (stereo not given)	n	n	n	n	n	67	n
S=C(NCC1CCCO1)N1CCc2ccccc2C1 (stereo not given)	n	n	n	n	n	n	x
CC(C)[C@H](NC(=O)c1ccccc1)C(=O)OCC(=O)N1CCc2ccccc2C1	n	n	n	n	n	68	n
CCn1c(=O)c2cc(C(=O)NCCC(C)C)sc2c2ccccc21	n	n	n	n	n	71	n
Cc1ccc(-n2c(SCc3nc4ccccc4[nH]3)nnc2-c2ccncc2)cc1	n	n	n	n	n	n	x
CCCCCCCCN1C(=O)[C@H](CC(=O)NCCCOCCCC)C[C@@]2(C(=O)OCC)CCCC=C12	x	x	x	x	x	76	n
COc1ccccc1NC(=O)CSc1nc2sc(C)c(C)c2c(=O)n1C	n	n	n	n	n	59.7	n
O=C(N/N=C/c1cccc([N+](=O)[O-])c1)c1c[nH]c2ccccc12	n	n	n	n	n	n	x
CCc1ccc(NC(=O)CSc2nc3ccccc3c(=O)n2CCCN2CCC(C)CC2)cc1	n	n	n	n	n	87	n
COc1cc(/C=N/Nc2ccccc2[N+](=O)[O-])cc(OC)c1O	n	n	n	n	n	n	x
CCOc1cccc(CN(CC)CC2CCCN(CCc3cccc(OC)c3)C2)c1O (stereo not given)	n	n	n	n	n	85	n
CC(C)(C)n1nnnc1C(c1cccs1)N(Cc1ccccc1)Cc1ccco1 (stereo not given)	n	n	n	n	n	77.9	n
C[C@@H]1CN([C@@H](C)CO)C(=O)c2cc(NS(C)(=O)=O)ccc2O[C@@H]1CN(C)Cc1ccc(C(F)(F)F)cc1	x	n	x	x	x	61.5	n
SMILES	IDE inh	IDE act	PP5 inh	SKKanGAS inh	PP1 counter	Exocytosis inh	Granule exo CP1
CC(C)[C@H](NS(=O)(=O)c1cccc(C(F)(F)F)c1)C(=O)OCC(=O)NC(=O)NCc1ccco1	n	n	x	x	x	n	x
C=CCN1C(=O)c2ccc(C(=O)OCC(=O)Nc3ccc(S(N)(=O)=O)cc3)cc2C1=O	n	n	n	n	n	n	x
C#CCn1c(=NC(=O)CN2C(=O)CCC2=O)sc2cc(S(N)(=O)=O)ccc21	n	n	n	n	n	n	x
CCCC1=Nc2cc(C(=O)N3CCN(c4ccccn4)CC3)ccc2Sc2ccc(C)cc21	n	n	n	n	n	70	n
COc1cccc(-c2nc(NCc3ccccc3)c3ccccc3n2)c1O	n	n	n	n	n	64	n
Cc1oc(-c2ccccc2)cc1C(=O)NC1CCN(Cc2ccccc2)CC1	n	x	n	n	n	67	n
COc1ccc(C[C@H]2CN3C(=NC[C@@H]3C(C)C)N2C[C@H](C)NC(=O)c2ccc(C)c(Br)c2)cc1	n	n	n	n	n	n	x
COCCn1c(SCc2cccc(F)c2)nc2cc(C(=O)OC)ccc2c1=O	x	n	x	n	x	74.6	n
